The text below walks through data of PubChem BioAssay (NCATS).

Each structure is given as a SMILES string. Results filed as inconclusive are left out. A call without a number means that no potency is given here. The source holds several records for some structures; these can differ, active in one and inactive in another. Active and inactive are the calls of the source. Calls follow the shape of the dose curve; as a rule, active = well fitted inhibition curve with a large enough effect; inconclusive = small, poorly fitted or top-dose-only effect; inactive = flat fitted curve, though single readings scatter.
Potency is read from the fitted curve at half-maximal effect.

Glutathione peroxidase 1 (Homo sapiens), sequence (P07203 whole entry, looked up): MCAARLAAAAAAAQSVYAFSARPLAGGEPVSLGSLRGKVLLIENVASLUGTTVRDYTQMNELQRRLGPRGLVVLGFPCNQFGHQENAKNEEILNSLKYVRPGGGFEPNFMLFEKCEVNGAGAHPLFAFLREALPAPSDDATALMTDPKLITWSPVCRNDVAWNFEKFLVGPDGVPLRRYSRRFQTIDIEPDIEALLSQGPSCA

The assay concerns the target Glutathione peroxidase 1 (Homo sapiens) (UniProt P07203). As to the kind of experiment: Primary qHTS Assay for Inhibitors of Recombinant Selenoprotein Glutathione Peroxidase 1 (GPX1) (AID 1845191). Also: nearly all actives have a fitted effect of over 65% in size. Particulars: recombinant GPX1, GR-coupled NADPH fluorescence, 15 min; series mostly up to 48.8 µM. The text has this:
Assay Provider: Elias S.J. Arner MD PhD.
Department of Medical Biochemistry and Biophysics
Karolinska Institutet, Solna, Stockholm, Sweden
Selenoprotein glutathione peroxidases (GPX), like the ubiquitously expressed GPX1 and the ferroptosis modulator GPX4, enact their antioxidant activities by reducing hydroperoxides using glutathione. […] GPX1 and GPX4 inhibitors have thus shown promise as anti-cancer agents. Existing inhibitors are often promiscuous, or modulate GPX activity only indirectly, so novel direct inhibitors identified through screening against GPX1 and GPX4 could be valuable. Here, we developed optimized glutathione reductase (GR)-coupled GPX assays for the biochemical high-throughput screen (HTS) of almost 12,000 compounds with known mechanisms of action. Initial hits were triaged using a GR counter-screen, assessed for isoform specificity using a separate GPX2 assay, and were assessed for general selenocysteine-targeting activity using a thioredoxin reductase (TXNRD1) assay. With this suite of assays, we identified novel GPX1/GPX2- and GPX4-specific inhibitors and can here present a validated pipeline for future discovery research for selenoprotein-targeting agents.
SEQUENCE No. (e.g., 1, 2, 3, etc.); […] (e.g., Cells, Incubation, Reagent, etc.); VALUE; DESCRIPTION.
1; Reagent 1; 3 uL; GPx1 enzyme or no enzyme control in 1536-well, black, solid Greiner assay plate.
2; Compound; 25 nL; Kalypsis pin tool (Wako USA) equipped with a 1536-well pin head.
3; Incubation; 30 min; room temperature.
4; Reagent 2; 1 uL; 10 nM GPX1, 1 mM GSH, 0.5 mM CHP, 0.5 mM NADPH, 100 nM GR, 0.01% BSA substrate
5; Detection; Fluorescence; ViewLux microplate reader, excitation 340 nm and emission 450 nm.
6; Incubation; 15 min; room temperature.
7; Detection; Fluorescence; ViewLux microplate reader, excitation 340 nm and emission 450 nm.
NOTES (numbers refer to Sequence numbers above)
1. 3 uL of 16.66 nM GPX1 and 0.016% BSA in assay buffer (50 mM Tris-HCl, 2 mM EDTA (pH 7.5), 150 mM NaCl) was added to columns 3-48 of 1536-well assay plates using a BioRAPTR Flying Reagent Dispenser (Let's Go Robotics (LGR), Carlsbad, CA). A no-enzyme control (0.01% BSA in TES assay buffer) was added to columns 1-2.
2. 25 nL of test compounds and DMSO controls were added to each well with a pin tool (Kalypsys).
3. The assay plates were incubated for 30 minutes at room temperature.
4. 1 uL of master mix (500 nM glutathione reductase (GR), 5 mM reduced glutathione (GSH), 2.5 mM NADPH in assay buffer) was added. 1 uL of cumene hydroperoxide (CHP) ([2.5 mM] in 50% EtOH) was then added within 5 minutes to initiate the reaction. Final concentrations were: 10 nM GPX1, 1 mM GSH, 0.5 mM CHP, 0.5 mM NADPH, 100 nM GR, 0.01% BSA.
5. Initial fluorescence readout (t=0) at 340/450 nm was measured using a ViewLux multimodal detector (PerkinElmer, Waltham, MA).
7. Endpoint fluorescence readout (t=15) at 340/450 nm was measured 15 min after room temperature incubation.
For orientation: qHTS replaces the single test concentration by a dilution series.
For `CC(=O)Nc1cccc(-n2c(=O)n(C3CC3)c(=O)c3c(Nc4ccc(I)cc4F)n(C)c(=O)c(C)c32)c1`, the Potency result was “inactive”.

For `CC1CCN(c2cc(N3CCN(C)CC3)ccc2NC(=O)c2cc(C#N)c[nH]2)CC1`, the Potency entry was “inactive”.

Take `O=C(Nc1cccc(C(F)(F)F)c1)Nc1cc(S(=O)(=O)NC2CC2)ccc1-c1ccsc1`: the Potency entry was “inactive”.

For the compound `NCc1c[nH]c(=S)n1[C@H]1CCc2c(F)cc(F)cc2C1`, the Potency result is “inactive”.

For the compound `CC[C@H](C)C(=O)O[C@H]1C[C@H](O)C=C2C=C[C@H](C)[C@H](CC[C@@H](O)C[C@@H](O)CC(=O)O)[C@H]21`, the Potency entry was “inactive”.

As for `COc1ccc(Cn2ccc3ccc(C(=O)NO)cc32)cc1`, the Potency result was “inactive”.

Regarding `Cn1cnc(-c2cc3nccc(Oc4ccc(NC(=S)NC(=O)Cc5ccccc5)cc4F)c3s2)c1`, the Potency result was “inactive”.

Take `CCOC(=O)c1c(CSc2ccccc2)n(C)c2cc(Br)c(O)c(CN(C)C)c12`: the Potency entry was “inactive”.

Take `O=c1cc(-c2ccc(O)c(O)c2)oc2cc(O)cc(O)c12`: the Potency result was “inactive”.

With `C[C@@H]1C[C@H]2[C@@H]3CCC4=CC(=O)C=C[C@]4(C)[C@@]3(F)[C@@H](O)C[C@]2(C)[C@@]1(O)C(=O)CO`, the Potency result was “inactive”.

Regarding `O=C(CCCN1CCN(c2ccc(F)cc2)CC1)NC1c2ccccc2CSc2ccccc21` (stereo not given), the Potency result is “inactive”.

With `Cc1csc(-c2nnc(Nc3ccc(Oc4ncccc4-c4ccnc(N)n4)cc3)c3ccccc23)c1`, the Potency entry is “inactive”.

Turning to `CC1CNc2c(cccc2S(=O)(=O)N[C@@H](CCCN=C(N)N)C(=O)N2CC[C@@H](C)C[C@@H]2C(=O)O)C1` (stereo not given in full), the Potency result was “inactive”.

Consider `Cc1ccc(NC(=O)c2cccc(N(C)C)c2)cc1NC(=O)c1ccc(O)cc1`, for which the Potency entry is “inactive”.

With `CN[C@@H](C)[C@H]1[C@H](O)C[C@@]2(C)[C@@H]3CC[C@H]4C(C)(C)[C@@H](NC)CC[C@@]45C[C@@]35CC[C@]12C`, the outcome was “inactive [at 9.52 µM]”.

Consider `COc1cc(F)c(C(C)C)cc1-c1ccc(C(F)(F)F)cc1CN1C(=O)O[C@H](c2cc(C(F)(F)F)cc(C(F)(F)F)c2)[C@@H]1C`, for which the Potency entry is “inactive”.

On to `NS(=O)(=O)c1cc(Cl)c(Cl)c(S(N)(=O)=O)c1`, for which the Potency entry was “inactive”.

With `CN1CCC(COc2cnc(-c3cccc(Cn4nc(-c5cccc(C#N)c5)ccc4=O)c3)nc2)CC1`, the Potency entry was “inactive”.

Regarding `O=C1C(c2c(O)[nH]c3ccccc23)=Nc2ccccc21`, the Potency entry is “inactive”.

For `COC1CCC(C(=O)c2ccc3nc4c(cc3c2)CCCO4)CC1` (stereo not given), the Potency entry is “inactive”.

Turning to `Cc1ccc2c(c1)C(=O)[C@]1(O)CCN(c3ccccc3)C1=N2`, the Potency result is “inactive”.

As to `C[C@@H](NC(=O)c1ncnc(N)c1Cl)c1ncc(C(=O)Nc2cc(C(F)(F)F)c(Cl)cn2)s1`, the Potency result was “inactive”.

Take `c1ccc(CNc2nc(N3CCOc4ccccc43)nc3c2CCCC3)cc1`: the Potency entry was “inactive”.

Regarding `C[C@@]1(c2cc(-c3cncnc3)c(F)cc2F)CCSC(N)=N1`, the Potency result was “inactive”.

In the case of `CCC[C@H](Nc1nc(-c2ccc(NC(=O)NCC)c(OC)c2)ncc1C)c1cccnc1`, the Potency entry is “inactive”.

In the case of `CN1CCN(c2ncc(-c3cc(Cl)cc(Cl)c3Cl)c(N)n2)CC1`, the Potency entry is “inactive”.

Take `Cc1cnc(-c2cc(N3CCN(C(=O)CCS(C)(=O)=O)CC3)ncc2Cl)c(C)c1`: the Potency result is “inactive”.

As for `CC1(COc2ccc3c(c2)ncn3-c2ccc3cccc(N4CCC(N)CC4)c3n2)COC1`, the Potency entry is “inactive”.

For the compound `COc1ccc2c(c1)c(C1=C(c3c[nH]c4ccccc34)C(=O)NC1=O)cn2CCCN(C)C`, the Potency result was “inactive”.

`Cc1c(C(=O)Nc2ccc(N3C[C@@H](C)O[C@@H](C)C3)nc2)cccc1-c1ccc(OC(F)(F)F)cc1`: the Potency result was “inactive”.

Turning to `CCOc1ccccc1N=Nc1c(C)[nH]n(-c2nc(-c3ccccc3)cs2)c1=O`, the Potency entry was “inactive”.

With `N#CC(c1ccnc(NCCc2cccnc2)n1)c1nc2ccccc2s1` (stereo not given), the Potency entry is “inactive”.

Turning to `CCC(=O)N1CCN(c2ccc(-n3c(=O)ccc4cnc5ccc(-c6cnc7ccccc7c6)cc5c43)cc2C(F)(F)F)CC1`, the Potency entry was “inactive”.

Turning to `COc1ccnc(CS(=O)c2nc3ccc(OC(F)F)cc3[nH]2)c1OC` (stereo not given), the Potency was 9.04 µM (active) and inactive.

Consider `CN(C)c1ccccc1CN1CCCN(Cc2ccccc2N(C)C)C1c1ccncc1`, for which the Potency result was “inactive”.

Regarding `Cc1ccc(S(=O)(=O)OCC(=O)Nc2ccc(C(=O)O)c(O)c2)cc1`, the Potency entry was “inactive”.

Take `c1cc(OCCN2CCCCC2)cc(-c2n[nH]c3ccc(-c4ncn[nH]4)cc23)c1`: the Potency entry was “inactive”.

Regarding `CCCCOCCOc1nc(-c2ccc(C(=O)O)c(F)c2)sc1C`, the Potency entry was “inactive”.

`C[C@H](CCC(=O)O)[C@H]1CC[C@H]2[C@H]3[C@@H](CC[C@]12C)[C@@]1(C)CC[C@@H](O)C[C@H]1C[C@@H]3O`: the Potency result is “inactive”.

Consider `CCCCC[C@H](O)C=C[C@H]1[C@H](O)CC(=O)[C@H]1CC=CCCCC(=O)O`, for which the Potency result is “inactive”.
